Screens from PubChem BioAssay.
The list is not random: actives were taken first. Their share in the collection is about 7.4%.
Rab9 prom act – qHTS Assay for Rab9 Promoter Activators; AID 485297, 2010; Potency, µM (top dose mostly 9.22 µM), for the others: at the highest dose activation, negative = inhibition, usual class: activators; 320,000 tested, 2.8% active; Huh7 Rab9 promoter-luciferase reporter, luminescence, 24 h; also: % of control where 0% means no effect; nearly all actives have a fitted effect of over 60% in size
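Huh7 cells stably carrying a Rab9 promoter-luciferase reporter, 1500 cells per well in OP-MEM I with 10% FBS, treated with compound 24 hours at 37C. Luciferase activity read by luminescence after 10 minutes with Amplite reagent.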
KinaseGlo FLuc – Counterscreen for Luciferase (Kinase-Glo TM) Inhibition; Luciferin 4-monooxygenase (Photuris pensylvanica), Q27757; Kinase-Glo luciferase, ATP luminescence, 8 min; Potency, µM (series often up to 38.3 µM), without a hit: at the highest dose activity change, negative = inhibition, hits mostly inhibitors; 200,000 tested, 0.28% active; AID 1379, 2008; also: % is scaled to controls: 0 for no effect and ±100 for the full control effect; nearly all actives have a fitted effect of over 60% in size
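Kinase-Glo luciferase light output from ATP and luciferin was measured with 10 uM ATP, within the enzyme's linear range. Buffer: 50 mM imidazole pH 7.2, 50 mM KCl, 7 mM MgCl2, 0.01% Tween 20, 0.05% BSA; luminescence read after 8 min at ambient temperature.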
NPC1 promoter act – qHTS Assay for NPC1 Promoter Activators; Huh7 NPC1 promoter luciferase reporter, 24 h; Potency, µM (highest dose often 9.22 µM), for the others: at the highest dose activation, actives largely listed as activators; 320,000 tested, 2.4% active; AID 485313, 2010; also: % of control where 0% means no effect; nearly all actives have a fitted effect of over 60% in size
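NPC1 promoter–luciferase Huh7 cells; 24 h compound; luminescence.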
SMN2 splice enh – qHTS Assay for Enhancers of SMN2 Splice Variant Expression; Potency, µM (doses to about 46.1 µM), inactives show at the top dose activity change, positive = activation, usual class: activators; 210,000 tested, 2.8% active; HEK293 SMN2-luciferase splicing reporter, luminescence, 30-36 h; AID 1458, 2008; also: % of control where 0% means no effect; nearly all actives have a fitted effect of over 55% in size
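qHTS luciferase splicing reporter: luminescence rises when SMN2 exon 7 is included in transfected HEK293 cells. Compound exposure lasted 30-36 h at 37C, with 4.5 mM final sodium butyrate as control, followed by a ONE-Glo read.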
FLuc counter – qHTS profiling assay for firefly luciferase inhibitor/activator using purifed enzyme and Km concentrations of substrates (counterscreen for miR-21 project). Luciferin 4-monooxygenase (Photinus pyralis), P08659. purified FLuc, Km substrates, luminescence inhibition. Potency, µM (highest dose often 57.5 µM), for the others: top-dose activity change, negative = inhibition, actives largely listed as inhibitors. 360,000 tested, 6.9% active;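 also: plate controls were vehicle for no effect and reference inhibitor for full effect; nearly all actives have a fitted effect of over 55% in size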
Target sequence (P08659 whole entry, looked up): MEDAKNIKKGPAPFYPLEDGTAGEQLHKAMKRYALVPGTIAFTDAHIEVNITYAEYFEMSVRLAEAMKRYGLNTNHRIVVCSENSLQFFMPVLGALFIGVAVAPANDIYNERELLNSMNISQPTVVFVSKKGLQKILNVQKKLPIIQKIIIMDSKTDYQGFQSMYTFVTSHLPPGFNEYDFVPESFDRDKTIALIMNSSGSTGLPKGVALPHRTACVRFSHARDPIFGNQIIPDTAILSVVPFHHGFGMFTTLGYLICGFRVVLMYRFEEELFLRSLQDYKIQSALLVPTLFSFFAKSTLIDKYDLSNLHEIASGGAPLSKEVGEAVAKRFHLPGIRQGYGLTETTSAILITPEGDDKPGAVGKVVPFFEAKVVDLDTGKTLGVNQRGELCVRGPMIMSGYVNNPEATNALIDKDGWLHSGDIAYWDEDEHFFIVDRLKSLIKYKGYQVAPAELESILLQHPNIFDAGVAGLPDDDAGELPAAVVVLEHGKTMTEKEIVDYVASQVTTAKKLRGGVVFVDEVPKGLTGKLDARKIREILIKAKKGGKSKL
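Purified P. pyralis luciferase (10nM final) with 10uM D-luciferin and 10uM ATP (Km levels) in 50mM Tris acetate pH 7.5, 10mM Mg acetate, 0.01% Tween-20, 0.05% BSA; qHTS 6-point titration, ~60 µM downward; luminescence read.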
ELG1 genotox – qHTS screen for small molecules that induce genotoxicity in human embryonic kidney (HEK293T) cells expressing luciferase-tagged ELG1; HEK293T ELG1-luciferase reporter, luminescence, 16 h; AID 504466, 2011; Potency, µM (series often up to 46 µM), for inactives: at the top dose activity change, positive = activation, usual class: activators; 330,000 tested, 1.3% active; also: % of control where 0% means no effect; nearly all actives have a fitted effect of over 60% in size
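ELG1-luciferase HEK293T cells, 2,000/well; compound pinned in; 16 hr, 37 °C, 5% CO2; ONE-Glo, 30 min RT; luminescence on CCD imager.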
An asterisk follows results filed as active; [ ] = remark or other dose. Calls follow the shape of the dose curve; as a rule, active = well fitted curve in the direction sought with a large enough effect; inconclusive = small, poorly fitted or top-dose-only effect, or another doubt; inactive = no such curve, though single readings can be large; an effect the other way counts as inactive or inconclusive. Potency is read from the fitted curve at half-maximal effect.

Results for Cc1cc(NCCCN2CCOCC2)n2ncc(-c3ccc(Cl)cc3)c2n1 ?
Rab9 prom act: inconclusive; KinaseGlo FLuc: -4%; NPC1 promoter act: inconclusive; SMN2 splice enh: 24%; FLuc counter: 17µM*; ELG1 genotox: inconclusive

How did CCOC(=O)C1=NOC2C3CC(C12)C1C(=O)N(CCc2ccc(OC)c(OC)c2)C(=O)C31 (stereo not drawn) do in these assays?
Rab9 prom act: -2%; NPC1 promoter act: 1%; FLuc counter: -1%; ELG1 genotox: 1%

Results for Nc1ccc(NC(=O)c2cccs2)cc1 ?
Rab9 prom act: 23%; KinaseGlo FLuc: -3%; NPC1 promoter act: 9%; FLuc counter: -17%; ELG1 genotox: 9%

Results for CCOc1ccc(Nc2nc(-c3cccnc3)cs2)cc1 ?
Rab9 prom act: 2.2µM*; NPC1 promoter act: 2.2µM*; FLuc counter: inconclusive; ELG1 genotox: inconclusive

What do the screens show for `O=C(Nc1nc2cc3c(cc2s1)OCO3)c1ccco1`?
Rab9 prom act: 0.22µM*; NPC1 promoter act: 0.25µM*; FLuc counter: 0.24µM*; ELG1 genotox: 4%

Results for Cc1cccc(-c2nsc(SCC(=O)Nc3nccs3)n2)c1 ?
Rab9 prom act: 18%; KinaseGlo FLuc: -2%; NPC1 promoter act: 4%; SMN2 splice enh: 17%; FLuc counter: -15%; ELG1 genotox: 11%

Results for COc1cc(/C=N/NC(=O)c2ccc(-n3cccc3)cc2)ccc1O ?
Rab9 prom act: -7%; KinaseGlo FLuc: 0%; NPC1 promoter act: -6%; SMN2 splice enh: 29%; FLuc counter: 21µM*; ELG1 genotox: 0%

Results for CCCc1cc(C(=O)Nc2cc(OC)ccc2OC)cs1 ?
Rab9 prom act: 1%; NPC1 promoter act: -5%; FLuc counter: 19µM*; ELG1 genotox: 7%

How did CCc1nnc(NC(=O)c2sc3nc4cc(C)ccc4cc3c2N)s1 do in these assays?
Rab9 prom act: 17%; KinaseGlo FLuc: -4%; NPC1 promoter act: 13%; SMN2 splice enh: -9%; FLuc counter: 9.5µM*; ELG1 genotox: -2%

How did Cc1ccc(C(=O)OCCc2c(C)[nH]n(-c3ccccc3)c2=O)cc1 do in these assays?
Rab9 prom act: 2%; KinaseGlo FLuc: 0%; NPC1 promoter act: -4%; SMN2 splice enh: -22%; FLuc counter: 13µM*; ELG1 genotox: 0%

Results for Cc1ccc(CCNC(=O)c2sc3nc4n(c(=O)c3c2C)CCCC4)cc1 ?
FLuc counter: -8%

How did Cc1cc(C2=NNC(=NCCc3ccccc3)SC2)c(C)n1CC1CCCO1 (stereo not drawn) do in these assays?
Rab9 prom act: inconclusive; KinaseGlo FLuc: -9%; NPC1 promoter act: 30%; SMN2 splice enh: -37%; FLuc counter: 15µM*; ELG1 genotox: 8%

Results for O=C(Nc1ccc2nc(-c3cccs3)[nH]c2c1)c1cccs1 ?
Rab9 prom act: 28%; KinaseGlo FLuc: 2%; NPC1 promoter act: 13%; SMN2 splice enh: 5%; FLuc counter: -9%[2.3 µM]; ELG1 genotox: 6%

How did CCOc1cc(/C=N/NC(=O)c2ccccn2)ccc1OC(=O)c1cccs1 do in these assays?
Rab9 prom act: 8%; NPC1 promoter act: 18%; FLuc counter: inconclusive; ELG1 genotox: inconclusive

How did C=CCN1C(=O)/C(=C\c2ccc(OC(=O)c3ccco3)c(OC)c2)SC1=S do in these assays?
Rab9 prom act: 1%; KinaseGlo FLuc: 0%; NPC1 promoter act: -6%; SMN2 splice enh: -41%; FLuc counter: 3%; ELG1 genotox: 6%

How did CC(NC(=O)c1ccco1)c1nc(-c2ccc(C(C)(C)C)cc2)no1 (stereo not drawn) do in these assays?
Rab9 prom act: 0%; NPC1 promoter act: 8%; FLuc counter: 17µM*; ELG1 genotox: -1%

Results for O=C1CCCC(O)=C1C=Nc1ccc2c(c1)oc1ccccc12 ?
Rab9 prom act: inconclusive; KinaseGlo FLuc: -1%; NPC1 promoter act: 25%; SMN2 splice enh: inconclusive; FLuc counter: 2.1µM*; ELG1 genotox: 0%
